Measured values: PubChem BioAssay (NCATS)
Inconclusive results are not listed. Calls of active or inactive are those of the source. Unless noted, calls follow the shape of the dose curve; as a rule, active = well fitted inhibition curve with a large enough effect; inconclusive = small, poorly fitted or top-dose-only effect; inactive = flat fitted curve, though single readings scatter.

What was measured:
[1] = qHTS drug screen for cell cycle checkpoint inhibitors in PARPi-resistant BRCA-mutant ovarian cancer cell lines. (AID 1963452; calls by dose curve); details: PEO1/OlaR viability, CellTiter-Glo luminescence, 96 h; for Z-AUC: stronger effect = lower value
Method in brief: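 PEO1, PEO4 and PEO1/OlaR ovarian cancer cells, 600 per well, exposed 96 h at 37C to a dilution series. Viability read by CellTiter-Glo luminescence, normalized to DMSO and empty wells; activity summarized as Z-AUC.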

[2] = qHTS profiling for inhibitors of Plasmodium falciparum proliferation (AID 504749);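 as to activity, negative = inhibition: 0% = DMSO vehicle and full inhibition = artemisinin control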; as to all read-outs here: nearly all actives have a fitted effect of over 60% in size; details: P. falciparum in erythrocytes, SYBR Green DNA, 72 h; for activity, negative = inhibition: at 28.7 µM (top of the series)
Method in brief: (§1)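 Parasite proliferation within erythrocytes, 72 h exposure. Endpoint: SYBR Green I fluorescence after overnight lysis at room temperature. Controls: 0.29 uM artemisinin, DMSO.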

3D7 = experiment: as above; details: P. falciparum in erythrocytes, SYBR Green DNA, 72 h; series mostly up to 28.7 µM
Method in brief: as §1

AA1029 = experiment: as above; details: P. falciparum in erythrocytes, SYBR Green DNA, 72 h; series mostly up to 28.7 µM
Method in brief: as §1

AS120 = experiment: as above; details: P. falciparum in erythrocytes, SYBR Green DNA, 72 h; series mostly up to 28.7 µM
Method in brief: as §1

ATS189 = experiment: as above; details: P. falciparum in erythrocytes, SYBR Green DNA, 72 h; series mostly up to 28.7 µM
Method in brief: as §1

ATS95 = experiment: as above; details: P. falciparum in erythrocytes, SYBR Green DNA, 72 h; series mostly up to 28.7 µM
Method in brief: as §1

C2A = experiment: as above; details: P. falciparum in erythrocytes, SYBR Green DNA, 72 h; series mostly up to 28.7 µM
Method in brief: as §1

CP185 = experiment: as above; details: P. falciparum in erythrocytes, SYBR Green DNA, 72 h; series mostly up to 28.7 µM
Method in brief: as §1

7G8 = experiment: as above; details: P. falciparum in erythrocytes, SYBR Green DNA, 72 h; series mostly up to 28.7 µM
Method in brief: as §1

[3] = measured here: PEO1 parental Z-AUC
Potency is read from the fitted curve at half-maximal effect.

Row | SMILES | Potency [1] | Z-AUC [1, 3] | Z-AUC ([1]; measured here: PEO4 Z-AUC) | activity, negative = inhibition ([2]; parasite line A) | activity, negative = inhibition ([2]; parasite line B) | Potency (3D7) | Potency (AA1029) | Potency (AS120) | Potency (ATS189) | Potency (ATS95) | Potency (C2A) | Potency (CP185) | Z-AUC [1] | Potency (7G8) | Potency ([2]; parasite line A) | Potency ([2]; parasite line B)
1 | O=c1[nH]c(=O)n([C@H]2C[C@H](O)[C@@H](CO)O2)cc1F | 0.245 µM (active) | -1.95 | -1.41 | 0.388% (inactive) | -0.681% (inactive) | inactive | inactive | inactive | inactive | inactive | inactive | inactive | – | – | – | –
2 | C[C@@H](O)[C@H]1C(=O)N2C(C(=O)O)=C(S[C@@H]3CN[C@H](CNS(N)(=O)=O)C3)[C@H](C)[C@H]12 | – | 0.644 | 0.433 | 0.841% (inactive) | 3.74% (inactive) | inactive | inactive | inactive | inactive | inactive | inactive | inactive | -0.121 (inactive) | inactive | – | –
3 | Cc1ccc(-c2ncc(Cl)cc2-c2ccc(S(C)(=O)=O)cc2)cn1 | – | 0.717 | 0.912 | – | – | inactive | – | – | – | – | – | – | 0.855 (inactive) | 8.91 µM (active) | – | –
4 | CCOC(=O)[C@H](CCc1ccccc1)N[C@@H](C)C(=O)N1[C@H](C(=O)O)C[C@@H]2CCC[C@@H]21 | – | -0.134 | -0.409 | – | – | – | – | – | – | – | – | – | -0.637 (inactive) | – | – | –
5 | C=C[C@H]1CN2CC[C@H]1C[C@@H]2[C@@H](O)c1ccnc2ccc(OC)cc12 | – | -0.182 | -0.0481 | – | – | – | – | – | – | – | – | – | -0.544 (inactive) | – | – | –
6 | CNCCCCOc1ccccc1Cc1ccccc1 | – | – | – | -10.8% (inactive) | -10.9% (inactive) | inactive | 5.01 µM (active) | – | – | – | – | – | – | 6.31 µM (active) | – | –
7 | C#C[C@]1(O)CC[C@H]2[C@@H]3CCc4cc(OC)ccc4[C@H]3CC[C@@]21C | – | 0.901 | 1.32 | 1.32% (inactive) | 15.1% (inactive) | inactive | inactive | inactive | inactive | inactive | inactive | inactive | 1.12 (inactive) | inactive | – | –
8 | FC1(F)C(F)(F)C(F)(F)C2(F)C(F)(F)C(F)(F)C(F)(F)C(F)(F)C2(F)C1(F)F (stereo unspecified) | – | – | – | 5.48% (inactive) | 12.9% (inactive) | inactive | inactive | inactive | inactive | inactive | inactive | inactive | – | inactive | – | –
9 | Cc1ccc(O)c([C@H](CCN(C(C)C)C(C)C)c2ccccc2)c1 | – | -0.8 | -0.815 | – | – | 6.31 µM (active) | 3.16 µM (active) | 2.51 µM (active) | 3.98 µM (active) | 3.55 µM (active) | 11.2 µM (active) | 10 µM (active) | -0.294 (inactive) | 1 µM (active) | 7.08 µM (active) | 3.98 µM (active)
10 | CCCCCCCCCCC[C@@H](C[C@@H]1OC(=O)[C@H]1CCCCCC)OC(=O)[C@H](CC(C)C)NC=O | – | 1.61 | 1.43 | – | – | – | – | – | – | – | – | – | 1.22 (inactive) | – | – | –
11 | CC(=O)O[C@H]1C[C@@H]2CC[C@@H]3[C@H](CC[C@@]4(C)[C@H]3C[C@H]([N+]3(C)CCCCC3)[C@@H]4OC(C)=O)[C@@]2(C)C[C@@H]1N1CCCCC1 | – | 1.43 | 1.85 | – | -19.6% (inactive) | inactive | – | inactive | – | – | – | – | 1.73 (inactive) | – | – | –
12 | O=C(O)P(=O)(O)O | – | – | – | 3.96% (inactive) | -2.94% (inactive) | inactive | inactive | inactive | inactive | inactive | inactive | inactive | – | inactive | – | –
